Measurements: PubChem BioAssay
Inconclusive results are not listed. Calls of active or inactive are those of the source.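 How the source made its calls, unless noted: active means percent response above a set limit, the screen-wide mean plus 3 SD (cut at about 130% in these data); inactive means the rest.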

Assays:
[1] = yeast TOR pathway RPL19A-GFP modulators, primary screen, cell-based, S. cerevisiae, multiplex flow cytometry (AID 1862; in the data active means percent of DMSO control GFP below about 86%;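 further: lower values mimic rapamycin by blocking the RPL19A rise seen in DMSO cells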); settings: S. cerevisiae RPL19A-GFP strain, flow cytometry fluorescence, 3 h; at 10 µM; stronger effect = lower value
[2] = modulators of MEP2-GFP levels in yeast, primary screen, S. cerevisiae, multiplex flow cytometry (AID 1867;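 active means GFP response, as percent of the DMSO control, above the screen-wide mean plus 3 SD, about 139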;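 further: median GFP channel fluorescence of barcode-gated MEP2-GFP cells measured by flow cytometry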); settings: S. cerevisiae MEP2-GFP strain, 3 h, at 10 µM, stronger effect = higher value, 100% means same as DMSO wells
[3] = modulators of CIT2-GFP expression in yeast, primary screen, S. cerevisiae, GFP fusion, multiplex flow cytometry (AID 1870); settings: 3 h, at 10 µM, stronger effect = higher value;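 further: barcoded CIT2-GFP strain pooled with four other GFP strains with rapamycin as positive control; median GFP fluorescence per well over plate mean of DMSO wells so 100% = DMSO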
[4] = modulators of LAP4-GFP expression in yeast, primary screen, S. cerevisiae, multiplex flow cytometry (AID 1873;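 active means GFP signal, as percent of the solvent control, above the screen mean plus 3 SD, about 149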); settings: 3 h, at 10 µM, stronger effect = higher value
[5] = modulators of AGP1-GFP expression in yeast TOR pathway, primary screen, cell-based, multiplex flow cytometry, S. cerevisiae (AID 1887;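 active means GFP signal above the screen-wide mean plus 3 SD, that is over about 124.5% of the solvent control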;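 further: AGP1-GFP fusion strain of S. cerevisiae within a five-strain barcoded multiplex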); settings: 3 h, at 10 µM, stronger effect = higher value
[6] = inhibitors of CD8+ T cell-vesicle binding, pilot screen, LFA-1/ICAM-1 modulator project, MLPCN validation set, flow cytometry (AID 2523;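 active means response below a set limit, under 55% cells CD8-positive and vesicle-bound, and CD8 cells' 90th-percentile brightness under 279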;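 on vesicle binding response: mean PE anti-B7-1 fluorescence of CD8+ cells relative to row control; 100% = QL9-loaded vesicles with DMSO vehicle in the same plate row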); settings: 2C mouse CD8+ T cells, at 7 µM, stronger effect = lower value; double positive events: measured here: CD8+/vesicle+ event percentage
[7] = biological target: Integrin beta-1 (Homo sapiens) + Integrin alpha-4 (Homo sapiens) (UniProt P13612+P05556); test: inhibition of HUTS-21 binding to VLA-4, pilot screen, VLA-4 allosteric modulator project, U937 cells, HUTS-21 mAb, flow cytometry, validation set (AID 2674;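 active means inhibition above 50%, about 3 SD of the validation set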;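 further: antibody binding induced by the VLA-4 ligand LDV present at three times its Kd; 0% = LDV ligand with antibody and no compound and 100% = antibody without LDV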); settings: HUTS-21 LIBS mAb binding, at 6.7 µM, stronger effect = higher value, binding induced by LDV ligand
Chain of Integrin beta-1 (Homo sapiens) + Integrin alpha-4 (Homo sapiens) (P05556 whole entry, looked up): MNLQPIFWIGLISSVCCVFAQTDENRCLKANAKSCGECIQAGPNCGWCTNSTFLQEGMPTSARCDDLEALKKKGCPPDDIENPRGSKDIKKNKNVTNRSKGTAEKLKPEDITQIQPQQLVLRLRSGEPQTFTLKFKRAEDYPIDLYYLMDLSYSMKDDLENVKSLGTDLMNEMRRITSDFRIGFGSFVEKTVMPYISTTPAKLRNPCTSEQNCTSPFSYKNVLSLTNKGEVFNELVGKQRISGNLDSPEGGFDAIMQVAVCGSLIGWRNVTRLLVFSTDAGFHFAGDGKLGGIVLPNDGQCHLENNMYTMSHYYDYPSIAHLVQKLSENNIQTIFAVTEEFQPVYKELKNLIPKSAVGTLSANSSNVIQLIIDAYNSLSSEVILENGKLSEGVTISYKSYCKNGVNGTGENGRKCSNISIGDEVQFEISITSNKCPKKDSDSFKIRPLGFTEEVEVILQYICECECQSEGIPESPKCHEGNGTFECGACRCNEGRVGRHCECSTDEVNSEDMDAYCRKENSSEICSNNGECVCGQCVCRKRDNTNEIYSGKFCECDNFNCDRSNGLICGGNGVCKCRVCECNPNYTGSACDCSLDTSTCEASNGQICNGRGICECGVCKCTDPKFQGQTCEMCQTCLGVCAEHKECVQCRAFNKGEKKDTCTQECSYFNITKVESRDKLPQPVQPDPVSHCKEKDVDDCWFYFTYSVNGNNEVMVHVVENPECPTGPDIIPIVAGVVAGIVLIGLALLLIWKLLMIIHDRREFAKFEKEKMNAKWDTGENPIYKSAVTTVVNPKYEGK
Chain of Integrin beta-1 (Homo sapiens) + Integrin alpha-4 (Homo sapiens) (P13612 whole entry, looked up): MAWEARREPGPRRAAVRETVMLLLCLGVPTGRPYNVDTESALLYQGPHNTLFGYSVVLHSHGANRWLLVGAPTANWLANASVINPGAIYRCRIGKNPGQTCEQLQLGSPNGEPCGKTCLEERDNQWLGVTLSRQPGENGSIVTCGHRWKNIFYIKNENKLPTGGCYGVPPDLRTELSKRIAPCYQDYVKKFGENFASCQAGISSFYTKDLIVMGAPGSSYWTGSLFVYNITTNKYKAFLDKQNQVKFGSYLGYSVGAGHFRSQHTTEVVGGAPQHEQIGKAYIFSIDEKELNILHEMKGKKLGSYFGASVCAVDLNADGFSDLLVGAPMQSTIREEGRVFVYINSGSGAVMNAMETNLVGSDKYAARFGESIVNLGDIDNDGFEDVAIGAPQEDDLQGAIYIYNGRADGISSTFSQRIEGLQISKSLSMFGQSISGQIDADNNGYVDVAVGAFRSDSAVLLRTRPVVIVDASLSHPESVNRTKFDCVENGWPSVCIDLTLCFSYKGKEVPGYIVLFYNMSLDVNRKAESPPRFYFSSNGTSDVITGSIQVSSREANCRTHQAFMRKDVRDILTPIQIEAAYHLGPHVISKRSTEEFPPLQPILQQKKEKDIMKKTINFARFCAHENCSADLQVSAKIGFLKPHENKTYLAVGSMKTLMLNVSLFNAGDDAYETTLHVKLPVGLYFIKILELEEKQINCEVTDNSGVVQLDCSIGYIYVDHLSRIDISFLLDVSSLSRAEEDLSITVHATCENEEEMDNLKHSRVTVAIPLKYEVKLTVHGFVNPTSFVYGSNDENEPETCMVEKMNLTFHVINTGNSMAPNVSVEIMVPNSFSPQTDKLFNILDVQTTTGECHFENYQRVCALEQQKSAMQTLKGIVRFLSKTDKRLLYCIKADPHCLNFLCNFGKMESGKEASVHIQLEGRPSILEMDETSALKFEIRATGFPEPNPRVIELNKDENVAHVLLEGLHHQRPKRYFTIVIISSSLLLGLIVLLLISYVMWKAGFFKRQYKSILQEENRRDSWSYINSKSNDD

[8] = superoxide lowering in aged yeast cells, pilot screen, validation compound set (AID 2706;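 active means superoxide response below 65% of plate, a cut near 3 SD across the whole screen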;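 further: yeast exposed to compound for one week at 30 degrees C before staining; 100% = mean of all compound wells on the same plate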); settings: S. cerevisiae aging, superoxide DHE fluorescence; at 10 µM; stronger effect = lower value
[9] = biological target: Beta-adrenergic receptor kinase 1 (Homo sapiens) (UniProt P25098); test: GRK2 binders displacing RNA aptamer, biochemical, validation, human GRK2, bead flow cytometry (AID 488806;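 active means aptamer binding inhibition above 30%, about 3 SD of noise from non-fluorescent compounds; inactive means inhibition at or below 30%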); settings: bead-bound GRK2, FAM-aptamer displacement, at 10 µM, stronger effect = higher value
Chain of Beta-adrenergic receptor kinase 1 (Homo sapiens) (P25098 whole entry, looked up): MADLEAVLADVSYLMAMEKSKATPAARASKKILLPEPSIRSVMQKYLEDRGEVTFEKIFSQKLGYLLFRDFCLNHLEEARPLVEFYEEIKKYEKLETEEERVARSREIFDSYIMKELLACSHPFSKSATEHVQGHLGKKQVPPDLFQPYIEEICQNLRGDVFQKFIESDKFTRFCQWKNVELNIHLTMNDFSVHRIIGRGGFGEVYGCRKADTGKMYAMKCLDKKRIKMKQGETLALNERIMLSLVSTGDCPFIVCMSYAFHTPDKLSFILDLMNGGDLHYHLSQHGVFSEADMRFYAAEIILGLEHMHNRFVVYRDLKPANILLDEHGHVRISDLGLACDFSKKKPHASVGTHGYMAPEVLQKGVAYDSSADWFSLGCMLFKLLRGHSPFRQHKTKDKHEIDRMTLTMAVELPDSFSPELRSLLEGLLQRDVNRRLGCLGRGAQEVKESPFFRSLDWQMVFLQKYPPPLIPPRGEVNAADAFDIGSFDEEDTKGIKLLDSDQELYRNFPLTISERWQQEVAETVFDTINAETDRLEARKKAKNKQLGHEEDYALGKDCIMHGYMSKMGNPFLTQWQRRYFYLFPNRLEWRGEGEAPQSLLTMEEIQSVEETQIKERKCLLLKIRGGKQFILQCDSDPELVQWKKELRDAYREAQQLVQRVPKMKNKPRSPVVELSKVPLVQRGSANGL

[10] = biological target: Beta-2 adrenergic receptor (Homo sapiens) (UniProt P07550); test: beta2AR agonists driving receptor internalization, pilot screen, cell-based, FAP fluorogen, flow cytometry, validation set (AID 504459;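 active means percent response above 42, roughly 3 SD of non-fluorescent test compounds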;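 further: agonist-driven loss of surface beta2AR via internalization measured by FAP dye flow cytometry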); settings: Am2.2-beta2AR cells, FAP surface receptor flow cytometry; at 10 µM; stronger effect = higher value
Chain of Beta-2 adrenergic receptor (Homo sapiens) (P07550 whole entry, looked up): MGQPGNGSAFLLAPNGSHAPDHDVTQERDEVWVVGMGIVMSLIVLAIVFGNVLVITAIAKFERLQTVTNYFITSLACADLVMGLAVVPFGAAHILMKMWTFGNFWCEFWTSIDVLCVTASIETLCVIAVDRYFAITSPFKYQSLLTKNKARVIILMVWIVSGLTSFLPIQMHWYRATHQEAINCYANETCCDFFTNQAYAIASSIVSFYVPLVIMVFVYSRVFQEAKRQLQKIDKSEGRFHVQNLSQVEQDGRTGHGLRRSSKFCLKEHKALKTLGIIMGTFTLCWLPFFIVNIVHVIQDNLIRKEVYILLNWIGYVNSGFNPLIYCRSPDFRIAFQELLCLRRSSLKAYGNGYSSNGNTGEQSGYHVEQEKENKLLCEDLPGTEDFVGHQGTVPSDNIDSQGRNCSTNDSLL

[11] = biological target: AP-2 complex subunit beta (Homo sapiens) (UniProt P63010); test: inhibitors of arrestin peptide binding to AP2, pilot screen, biochemical, validation set, GST-AP2 beads, flow cytometry (AID 504541;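 active means inhibition above 54%, about 3 SD of non-fluorescent compounds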;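 further: AP2 carries R879A mutation and is captured from E. coli lysate; bead-bound FITC arrestin peptide fluorescence measuring arrestin peptide binding to AP2; 0% = DMSO wells and 100% = excess unlabeled arrestin peptide control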); settings: FITC arrestin peptide, at 10 µM, stronger effect = higher value, AP2 beta2 appendage fragment, R879A mutant
Chain of AP-2 complex subunit beta (Homo sapiens) (P63010 whole entry, looked up, the tested form may be a part, one chain of several): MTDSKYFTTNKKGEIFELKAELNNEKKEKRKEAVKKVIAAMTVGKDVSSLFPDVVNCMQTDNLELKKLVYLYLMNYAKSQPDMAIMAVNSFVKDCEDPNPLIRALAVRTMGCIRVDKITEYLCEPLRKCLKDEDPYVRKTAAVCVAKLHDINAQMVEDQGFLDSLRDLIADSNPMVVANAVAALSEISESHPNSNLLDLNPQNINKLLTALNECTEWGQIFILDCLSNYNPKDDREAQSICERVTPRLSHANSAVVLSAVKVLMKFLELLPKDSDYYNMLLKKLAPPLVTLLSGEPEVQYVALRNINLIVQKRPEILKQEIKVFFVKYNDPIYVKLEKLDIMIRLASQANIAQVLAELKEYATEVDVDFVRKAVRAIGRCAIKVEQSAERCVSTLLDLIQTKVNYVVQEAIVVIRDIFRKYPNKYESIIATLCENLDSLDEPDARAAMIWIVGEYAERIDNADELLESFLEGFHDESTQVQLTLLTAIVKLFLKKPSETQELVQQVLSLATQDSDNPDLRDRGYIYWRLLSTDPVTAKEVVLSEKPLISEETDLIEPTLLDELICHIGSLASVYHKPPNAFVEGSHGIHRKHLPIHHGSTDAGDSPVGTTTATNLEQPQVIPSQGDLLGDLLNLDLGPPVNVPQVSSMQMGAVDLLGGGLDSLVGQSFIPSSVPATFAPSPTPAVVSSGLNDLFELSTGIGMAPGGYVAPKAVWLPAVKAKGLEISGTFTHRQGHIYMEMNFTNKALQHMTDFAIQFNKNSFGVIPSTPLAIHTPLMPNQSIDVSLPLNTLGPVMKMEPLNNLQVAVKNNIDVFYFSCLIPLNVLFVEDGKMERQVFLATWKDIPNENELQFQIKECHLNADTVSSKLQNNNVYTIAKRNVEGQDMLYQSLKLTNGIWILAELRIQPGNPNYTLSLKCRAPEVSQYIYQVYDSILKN

[12] = yeast V-ATPase proton transport modulators, S. cerevisiae, pHLuorin, HTS validation (AID 504600; in the data active means response above about 15%;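 further: plate controls were DMSO for no effect and reference compound for full effect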); settings: S. cerevisiae pHLuorin cytosolic pH, at 10 µM, stronger effect = higher value
[13] = tested on: anti-desmoglein-3 scFv antibody binding to human DSG3; test: inhibitors of anti-DSG3 scFv binding to DSG3, pilot screen, biochemical, validation compound set, bead-based, flow cytometry (AID 588368;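 active means binding below the plate cutoff, the plate median minus 3 SD, with a reading above zero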;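 further: signal is the median channel fluorescence of bead-bound GFP antibody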); settings: Protein G beads, DSG3-Fc, scFv-GFP binding, at 10 µM, stronger effect = lower value
[14] = inhibitors of fungal efflux pumps CDR1, CDR2, MDR1, pilot screen, validation compound set, multiplex, phenotypic (AID 588506;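 active means efflux inhibition above 0.42, the validation set average plus 4 SD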;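 further: Nile Red retained in cells so higher fluorescence means more efflux inhibition; 0 = negative control wells and 1 = enniatin B 25 µM full block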); settings: S. cerevisiae pump-expressing triplex, Nile Red efflux flow cytometry; at 10 µM; stronger effect = higher value; the pumps come from Candida albicans
[15] = biological target: ATP-binding cassette sub-family B member 6 (Homo sapiens) (UniProt Q9NP58); test: ABCB6 transporter inhibitors, pilot screen, K562-ABCB6 cells, flow cytometry, validation set (AID 588550;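 active means inhibition above the screen-wide mean plus 3 SD, about 51%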;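 further: 0% = DMSO wells and 100% = benzethonium chloride 70 µM positive control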); settings: K562-ABCB6 porphyrin accumulation, 1 h, at 10 µM, stronger effect = higher value
Chain of ATP-binding cassette sub-family B member 6 (Homo sapiens) (Q9NP58 whole entry, looked up): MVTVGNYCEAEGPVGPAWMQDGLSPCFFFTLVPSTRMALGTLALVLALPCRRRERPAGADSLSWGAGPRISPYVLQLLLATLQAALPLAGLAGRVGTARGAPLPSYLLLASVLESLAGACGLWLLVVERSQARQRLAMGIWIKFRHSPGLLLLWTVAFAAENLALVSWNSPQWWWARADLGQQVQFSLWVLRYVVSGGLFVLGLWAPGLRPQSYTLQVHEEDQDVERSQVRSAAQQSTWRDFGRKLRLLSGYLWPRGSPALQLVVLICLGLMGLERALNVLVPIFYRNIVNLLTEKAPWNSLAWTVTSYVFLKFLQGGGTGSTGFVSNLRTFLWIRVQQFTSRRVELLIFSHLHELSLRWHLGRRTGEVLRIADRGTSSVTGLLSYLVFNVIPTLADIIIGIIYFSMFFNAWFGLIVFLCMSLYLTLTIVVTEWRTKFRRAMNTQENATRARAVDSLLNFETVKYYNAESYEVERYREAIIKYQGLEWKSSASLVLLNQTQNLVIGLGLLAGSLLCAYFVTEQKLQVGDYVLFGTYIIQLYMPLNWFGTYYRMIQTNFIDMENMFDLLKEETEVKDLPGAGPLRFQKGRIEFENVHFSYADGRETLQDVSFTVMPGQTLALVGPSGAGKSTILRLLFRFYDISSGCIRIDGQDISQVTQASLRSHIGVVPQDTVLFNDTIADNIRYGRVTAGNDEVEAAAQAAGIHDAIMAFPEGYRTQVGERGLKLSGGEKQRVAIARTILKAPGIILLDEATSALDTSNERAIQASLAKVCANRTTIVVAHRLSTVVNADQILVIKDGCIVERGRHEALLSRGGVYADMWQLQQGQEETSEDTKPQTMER

[16] = promoters of myeloid differentiation in arrested cells, primary screen, cell-based, GFP/MAC1 double positive, flow cytometry, validation set (AID 588685;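 active means differentiation response of at least 50%, scaled between solvent and reference control, from cells with both markers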;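 further: compound exposure lasts four days before antibody staining and flow analysis; 0% = DMSO wells and 100% = 5 µM fulvestrant positive control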); settings: ER-HoxA9 marrow cells, stronger effect = higher value, normalized: vehicle 0, fulvestrant 100

| Compound | percent of DMSO control GFP [1] | GFP response vs DMSO [2] | percent response of DMSO control [3] | GFP response vs DMSO [4] | GFP response, % of DMSO [5] | double positive events [6] | vesicle binding response [6] | inhibition [7] | superoxide response (% of plate) [8] | aptamer binding inhibition [9] | response [10] | inhibition [11] | response [12] | binding (% of control) [13] | efflux inhibition (fraction of control) [14] | inhibition [15] | differentiation response [16] |
| --- | --- | --- | --- | --- | --- | --- | --- | --- | --- | --- | --- | --- | --- | --- | --- | --- | --- |
| CN1C2CCC1CC(OC(c1ccccc1)c1ccccc1)C2 (stereo not given) | 101% (inactive) | 96.2% (inactive) | 108% (inactive) | 99.9% (inactive) | 98% (inactive) | 64.3% | 247% (inactive) | 19.3% (inactive) | 93% (inactive) | -8% (inactive) | 8.88% (inactive) | -19% (inactive) | 1.18% (inactive) | 98.4% (inactive) | -0.1 (inactive) | -11% (inactive) | 26.6% (inactive) |
| CC(=O)OCC(=O)[C@@]1(O)[C@H](C)C[C@H]2[C@@H]3CCC4=CC(=O)C=C[C@]4(C)[C@@]3(F)[C@@H](O)C[C@@]21C | 97.2% (inactive) | 119% (inactive) | 107% (inactive) | 80.9% (inactive) | 91.7% (inactive) | 59.3% | 192% (inactive) | 12.3% (inactive) | 108% (inactive) | -2% (inactive) | -2.19% (inactive) | -11.7% (inactive) | 2.51% (inactive) | 99.4% (inactive) | -0.35 (inactive) | 9% (inactive) | -3.28% (inactive) |
| c1ccc(CC2=NCCN2)cc1 | 104% (inactive) | 107% (inactive) | 100% (inactive) | 103% (inactive) | 102% (inactive) | 61.8% | 181% (inactive) | 0% (inactive) | 101% (inactive) | -2% (inactive) | -7.37% (inactive) | -16.6% (inactive) | 1.43% (inactive) | 98% (inactive) | -0.07 (inactive) | -5% (inactive) | 14.9% (inactive) |
| CCOc1ccc(NC2OC(C)C(O)C(O)C2O)c([N+](=O)[O-])c1 (stereo not given) | 101% (inactive) | 104% (inactive) | 97.8% (inactive) | 95.3% (inactive) | 102% (inactive) | 62.7% | 4580% (inactive) | -4.6% (inactive) | 102% (inactive) | 2% (inactive) | 5.64% (inactive) | -9.73% (inactive) | 2.76% (inactive) | 94.8% (inactive) | -0.01 (inactive) | -10% (inactive) | -2.69% (inactive) |
| CCc1oc2ccccc2c1C(=O)c1cc(Br)c(O)c(Br)c1 | 92.2% (inactive) | 117% (inactive) | 106% (inactive) | 78.1% (inactive) | 91% (inactive) | 65.3% | 165% (inactive) | 7.43% (inactive) | 118% (inactive) | 4% (inactive) | 2.6% (inactive) | -0.81% (inactive) | 15.2% (active) | 102% (inactive) | 0.01 (inactive) | 12% (inactive) | 9.83% (inactive) |
| O=C(CC1(O)C(=O)Nc2ccccc21)c1ccccc1O (stereo not given) | 100% (inactive) | 104% (inactive) | 97.8% (inactive) | 103% (inactive) | 101% (inactive) | 61.5% | 195% (inactive) | -6.68% (inactive) | 102% (inactive) | 3% (inactive) | 5.92% (inactive) | -2.48% (inactive) | 17.1% (active) | 99.5% (inactive) | -0.04 (inactive) | 3% (inactive) | 12.9% (inactive) |
| CCOC(=O)c1ncn2c1CN(C)C(=O)c1cc(F)ccc1-2 | 101% (inactive) | 96.6% (inactive) | 96.5% (inactive) | 107% (inactive) | 105% (inactive) | 58.4% | 200% (inactive) | 8.29% (inactive) | 115% (inactive) | 1% (inactive) | 3.78% (inactive) | -0.66% (inactive) | 2.2% (inactive) | 97.7% (inactive) | -0.025 (inactive) | 0% (inactive) | 7.13% (inactive) |
| CCCN(CCC)C(=O)C(CCC(=O)O)NC(=O)c1ccccc1 (stereo not given) | 98.8% (inactive) | 109% (inactive) | 95.4% (inactive) | 92% (inactive) | 94.5% (inactive) | 59.4% | 977% (inactive) | 7.85% (inactive) | 94.3% (inactive) | 7% (inactive) | -4.18% (inactive) | -5.39% (inactive) | -4.29% (inactive) | 99.8% (inactive) | -0.2 (inactive) | -8% (inactive) | 6.11% (inactive) |
| Cc1ccc(O)c(CCc2ccccc2)n1 | 100% (inactive) | 109% (inactive) | 94.2% (inactive) | 90.7% (inactive) | 98.3% (inactive) | 61.6% | 222% (inactive) | -4.6% (inactive) | 106% (inactive) | 2% (inactive) | -1.92% (inactive) | 3.07% (inactive) | 0.6% (inactive) | 98.4% (inactive) | -0.04 (inactive) | 19% (inactive) | 6.11% (inactive) |
| CC(C)(Sc1cc(C(C)(C)C)c(O)c(C(C)(C)C)c1)Sc1cc(C(C)(C)C)c(O)c(C(C)(C)C)c1 | 101% (inactive) | 105% (inactive) | 107% (inactive) | 101% (inactive) | 106% (inactive) | 60.1% | 170% (inactive) | -2.43% (inactive) | 90.1% (inactive) | -5% (inactive) | 1.22% (inactive) | 10.6% (inactive) | -3.38% (inactive) | 102% (inactive) | -0.03 (inactive) | 21% (inactive) | -17.7% (inactive) |
